Experimental data: ChEMBL document CHEMBL3433997, “St. Jude Leishmania screening dataset” (2016)

What follows are compounds tested against Solute carrier family 2, facilitated glucose transporter member 1 (Homo sapiens) (UniProt P11166) (assay: ST_JUDE_LEISH: Cytotoxicity at 2uM final concentration against transgenic Leishmania Mexicana promastigotes LmGLUT1 that are glucose transport deficient and complemented with the human glucose transporter GLUT1. Activity is measured by DNA content using SYBR green in vitro).
Sequence of Solute carrier family 2, facilitated glucose transporter member 1 (Homo sapiens) (P11166 whole entry): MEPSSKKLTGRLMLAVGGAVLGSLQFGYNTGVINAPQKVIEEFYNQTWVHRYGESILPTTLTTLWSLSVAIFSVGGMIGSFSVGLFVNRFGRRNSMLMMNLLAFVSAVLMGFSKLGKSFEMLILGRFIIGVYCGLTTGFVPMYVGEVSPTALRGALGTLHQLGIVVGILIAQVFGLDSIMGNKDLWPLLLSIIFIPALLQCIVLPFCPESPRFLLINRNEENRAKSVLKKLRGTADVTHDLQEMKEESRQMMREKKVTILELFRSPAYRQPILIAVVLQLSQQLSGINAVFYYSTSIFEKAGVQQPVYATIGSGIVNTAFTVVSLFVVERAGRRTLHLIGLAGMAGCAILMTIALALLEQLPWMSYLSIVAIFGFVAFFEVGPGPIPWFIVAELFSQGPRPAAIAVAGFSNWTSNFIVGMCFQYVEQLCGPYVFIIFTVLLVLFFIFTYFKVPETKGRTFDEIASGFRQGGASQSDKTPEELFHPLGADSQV
Assay type: functional

SMILES | inhibition [%]
Fc1cc(Cl)ccc1Nc1ccnc2cc(-c3ccc(CN4CCCCC4)o3)ccc12 | 2.55
O=C(/C=C/c1ccc(Cl)c(Cl)c1)N1CCC(CN2CCC(c3c[nH]c4ccncc34)CC2)CC1 | 4.66
COc1cc(Cc2cnc(N)nc2N)cc(OCCCC#N)c1OC | 0.61
O=C(Nc1ccc(Br)cc1)N1CCC(n2c(-c3ccccc3)nc3cccnc32)CC1 | 2.24
CC(C)c1cccc(OCC2CCN(c3ncc(C(=O)NC4CC4)cc3Cl)CC2)c1 | 1.56
CCCC(C)N(Cc1ccc(C(C)(C)C)cc1)C(=O)c1cccc(OC)c1 (stereo not given) | -0.57
Fc1ccc2[nH]cc(CCNCc3ccc(-c4cccc(-c5nc6ccccc6[nH]5)c4)cc3)c2c1 | 4.9
Nc1ncc(Cc2ccc3c(ccc4ccccc43)c2)c(N)n1 | 14.2
Cn1c(NC(=O)C2CCC(CNC(=O)c3ccc(O)c(-c4cccc([N+](=O)[O-])c4)c3)CC2)nc2ccccc21 (stereo not given) | 1.57
O=c1cc(NCCCNCc2ccc(Cl)c(Cl)c2)[nH]c2ccc(Oc3ccccc3)cc12 | -1.41
CN(C)CCN(C)C(=O)c1cc(-c2ccncc2)c(-c2ccc(Cl)c(O)c2)o1 | 8.43
COc1ccc(CNC2CCN(C)CC2)cc1-c1ccc(S(=O)(=O)NCc2ccccc2)cc1 | 3.88
Fc1cccc2sc(Nc3nc(-c4ccccn4)cs3)nc12 | 1.42
CCc1c(C(=O)NC2CCC(N3CCC(c4ccccc4C)CC3)CC2)[nH]c2ccc(OC)cc12 (stereo not given) | 0.2
O=C(c1ccc(-c2cnc3[nH]cc(-c4ccc(C(=O)N5CCOCC5)cc4)c3c2)cc1)N1CCOCC1 | -0.49
COc1ccc2nccc([C@@H](O)CN3CCC(NCc4ccc5nsnc5c4)CC3)c2c1 | 0.12
COc1ccccc1NC(=O)Nc1ccc(-c2ccc(-c3nc4cc(C(F)(F)F)ccc4[nH]3)cc2)cc1 | 9.03
CC(C)CCN1CCCN(Cc2ccc(C(=O)Nc3ccc(C(C)(C)C)cc3)cc2)CC1 | 2.66
N#Cc1cccc(NC(=O)NC2CCN(CCCCCNC(=O)/C=C/c3ccc(Cl)c(Cl)c3)CC2)c1 | 4.68
Cc1cc(C)c2nc(N3CCC(C(=O)NCCCN4CCC(N5CCCCC5)CC4)CC3)sc2c1 | 1.45

SMILES | inhibition [%]
O=C(/C=C/c1ccc(Cl)c(Cl)c1)NCCCCCN1CCCN(C(=O)Nc2ccc(C(F)(F)F)cc2)CC1 | 2.96
CS(=O)(=O)c1cccc(-c2cnc3[nH]cc(-c4ccc(C(=O)O)cc4)c3c2)c1 | 1.01
CC12CCC(CN(CC(O)Cn3c4ccccc4c4cc(I)ccc43)C1)C2(C)C (stereo not given) | 2.02
NS(=O)(=O)Cc1cccc(-c2ccnc3ccc(-c4cccc(S(N)(=O)=O)c4)cc23)c1 | 3.2
Cc1ccc(OCCCCON2C(=N)N=C(N)NC2(C)C)cc1C | 1.02
O=C(Nc1ccsc1)Nc1cccc(-c2cccc(-c3nc4cc(F)ccc4[nH]3)c2)c1 | 2.33
O=C(/C=C/c1ccc(C(F)(F)F)cc1)NCCCCCN1CCN(C(=O)Nc2ccc(Cl)c(Cl)c2)CC1 | 0.91
COc1ccc(Nc2nccc(N3CCC(NC(=O)Nc4ccc5c(c4)OCO5)C3)n2)cc1 (stereo not given) | 0.18
O=C(Nc1ccc(Cl)cc1)Nc1cccc(-c2cccc(-c3nc4cc(F)ccc4[nH]3)c2)c1 | 7
COc1ccc(CNCc2ccccc2)cc1-c1ccc(OC)c(S(=O)(=O)NCCN2CCCC2)c1 | -0.27
N#CC(c1ccc(F)cc1)c1ccc2c(C(F)(F)F)cc(C(F)(F)F)nc2n1 (stereo not given) | 3.66
CCN(CCCN1CCCCC1)c1cc(C)nc(Nc2ccc3c(c2)CCC3)n1 | -1.26
Cc1cccc(Nc2nc3nonc3nc2Nc2cccc(Cl)c2Cl)c1C | 9.75
O=S(=O)(Nc1cccc(CCN2CCC(N3CCCCC3)CC2)c1)c1cccc2cccnc12 | 0.25
CCCCCNC(=N)N/N=C/c1c[nH]c2ccc(OC)cc12 | 1.71
O=C(N[C@@H](CC1CCCCC1)C(=O)NC1CCCCCC1)c1ccc(O)c(-c2ccc(Cl)c(Cl)c2)c1 | -0.25
Cc1ccccc1C1CCN(C2CCC(NC(=O)c3csc(-c4cccc(Cl)c4)n3)CC2)CC1 (stereo not given) | 9.21
O=C(NCc1ccc(Cl)cc1)c1ccc(CN2CCCN(Cc3cccc(O)c3)CC2)cc1 | 0.86
O=C(C=Cc1ccc(Cl)c(Cl)c1)NCCCCCN1CCC(CCNC(=O)/C=C/c2ccccc2)CC1 | 0.55
N=c1n(CCN2CCCC2)c2ccccc2n1CC(O)c1ccc(Cl)c(Cl)c1 (stereo not given) | 1.98
